Laboratory results: PubChem BioAssay (EPA / NIEHS)
Inconclusive results are not listed. Activity calls are given as the source filed them. The calls were made as follows, unless noted: active = hit-call score of the fitted dose curve at least 0.9, where 1 is the maximum; inconclusive = response in the unintended direction; inactive = score below 0.9.

Legend:
[1] = target: X-box-binding protein 1 (Homo sapiens) (UniProt P17861); test: ATG_Xbp1_CIS: Attagene CIS-FACTORIAL HepG2 Assay for human X-box Binding Protein 1 (XBP1) (AID 2282972; active = hit-call score of the fitted dose curve at least 0.9, where 1 is the maximum; inactive = score below 0.9); conditions: HepG2 XBP1 cis-element reporter, Attagene multiplex; actives raise or lower the signal
Chain of X-box-binding protein 1 (Homo sapiens) (P17861 whole entry, looked up): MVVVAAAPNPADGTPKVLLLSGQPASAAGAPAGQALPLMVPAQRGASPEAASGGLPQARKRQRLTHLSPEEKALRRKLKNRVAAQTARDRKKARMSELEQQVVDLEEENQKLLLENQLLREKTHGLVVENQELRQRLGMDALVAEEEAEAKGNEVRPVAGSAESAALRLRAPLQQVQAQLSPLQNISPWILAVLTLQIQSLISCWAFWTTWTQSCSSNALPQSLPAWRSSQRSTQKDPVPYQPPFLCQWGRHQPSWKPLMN
How it was run: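 Reporter transcripts were quantified by RT-PCR with fluorescent primer extension and capillary electrophoresis after 24 h chemical exposure. Cells: transiently transfected HepG2 carrying cis-regulated reporter constructs; data fitted bidirectionally relative to DMSO.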

[2] = ATG_M_19_TRANS: Attagene TRANS-FACTORIAL HepG2 Assay for M19 Transcription Factor (Internal Marker) (AID 2282974); conditions: HepG2 Attagene TRANS-FACTORIAL M19 internal marker reporter
How it was run: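 Using RT-PCR and capillary electrophoresis, reporter mRNA from transiently transfected human HepG2 cells was quantified following 24 h exposure; activity was fitted in the positive direction against DMSO.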

[3] = ATG_GAL4_TRANS: Attagene TRANS-FACTORIAL HepG2 Assay for GAL4 (Internal Marker) (AID 2282976); conditions: HepG2 Attagene TRANS GAL4 internal marker reporter
How it was run: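 Fluorescence from capillary electrophoresis of labelled RT-PCR products quantifies reporter mRNA induction after 24 h dosing of HepG2 cells carrying transfected GAL4-UAS reporter transcription units. Vehicle DMSO serves as baseline.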

[4] = target: Glucocorticoid receptor (Homo sapiens) (UniProt P04150); test: ATG_GR_TRANS: Attagene TRANS-FACTORIAL HepG2 Assay for human Glucocorticoid Receptor (GR) (AID 2282978); conditions: HepG2 Attagene TRANS GR reporter, mRNA transcription;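 also: activators score as hits since higher reporter transcript over DMSO is fitted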
Chain of Glucocorticoid receptor (Homo sapiens) (P04150 whole entry, looked up, the tested form may be a part): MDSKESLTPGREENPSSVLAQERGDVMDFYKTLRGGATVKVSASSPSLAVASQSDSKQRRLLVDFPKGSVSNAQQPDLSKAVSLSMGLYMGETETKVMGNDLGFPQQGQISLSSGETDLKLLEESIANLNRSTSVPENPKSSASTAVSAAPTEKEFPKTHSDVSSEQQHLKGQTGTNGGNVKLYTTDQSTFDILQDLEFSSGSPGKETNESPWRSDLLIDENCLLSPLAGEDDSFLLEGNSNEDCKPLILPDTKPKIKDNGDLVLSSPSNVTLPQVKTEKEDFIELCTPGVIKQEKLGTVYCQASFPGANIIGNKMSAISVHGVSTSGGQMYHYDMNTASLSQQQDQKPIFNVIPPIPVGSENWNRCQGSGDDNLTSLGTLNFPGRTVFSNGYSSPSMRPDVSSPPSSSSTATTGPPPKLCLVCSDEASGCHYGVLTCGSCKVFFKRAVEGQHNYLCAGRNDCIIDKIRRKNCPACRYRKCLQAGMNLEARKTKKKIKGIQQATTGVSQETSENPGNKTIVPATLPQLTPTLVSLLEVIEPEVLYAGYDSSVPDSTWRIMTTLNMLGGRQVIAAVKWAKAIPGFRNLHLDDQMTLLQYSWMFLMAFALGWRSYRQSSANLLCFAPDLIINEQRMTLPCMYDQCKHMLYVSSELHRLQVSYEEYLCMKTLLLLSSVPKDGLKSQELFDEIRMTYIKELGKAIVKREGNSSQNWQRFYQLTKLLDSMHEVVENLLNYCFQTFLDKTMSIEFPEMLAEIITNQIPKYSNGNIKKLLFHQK
How it was run: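 Exogenous NR-GAL4 fusion activity was assessed through induced GAL4-UAS reporter transcripts in transfected human HepG2 cells, quantified after 24 h by RT-PCR and fluorescent capillary electrophoresis with DMSO as baseline.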

[5] = target: Bile acid receptor (Homo sapiens) (UniProt Q96RI1); test: ATG_FXR_TRANS: Attagene TRANS-FACTORIAL HepG2 Assay for Farnesoid X Receptor (FXR) (AID 2282979); conditions: HepG2 Attagene TRANS FXR-GAL4 reporter transcription;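 also: hits raise reporter mRNA above DMSO so AC50 marks FXR activation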
Chain of Bile acid receptor (Homo sapiens) (Q96RI1 whole entry, looked up, the tested form may be a part): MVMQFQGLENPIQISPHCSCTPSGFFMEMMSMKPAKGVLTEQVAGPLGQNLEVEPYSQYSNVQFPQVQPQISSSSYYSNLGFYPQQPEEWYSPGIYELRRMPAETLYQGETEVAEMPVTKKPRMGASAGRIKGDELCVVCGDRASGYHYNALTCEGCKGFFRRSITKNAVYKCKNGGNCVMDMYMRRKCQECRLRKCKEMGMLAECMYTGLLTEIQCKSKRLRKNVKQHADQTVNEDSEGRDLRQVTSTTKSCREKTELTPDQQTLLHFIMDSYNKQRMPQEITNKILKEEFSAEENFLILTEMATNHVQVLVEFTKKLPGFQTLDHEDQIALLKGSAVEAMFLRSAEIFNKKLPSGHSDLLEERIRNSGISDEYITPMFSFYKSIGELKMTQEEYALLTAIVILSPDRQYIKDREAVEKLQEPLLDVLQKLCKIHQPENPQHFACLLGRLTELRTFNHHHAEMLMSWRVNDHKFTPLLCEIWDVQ
How it was run: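 Chimeric FXR-GAL4 activity in transiently transfected human HepG2 liver cells is scored as induction of reporter mRNA after 24 h of dosing. Detection uses RT-PCR with fluorescent labelling and capillary electrophoresis, with DMSO serving as baseline.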

[6] = target: Oxysterols receptor LXR-beta (Homo sapiens) (UniProt P55055); test: ATG_LXRb_TRANS: Attagene TRANS-FACTORIAL HepG2 Assay for human Liver X Receptor beta (LXRb) (AID 2282981); conditions: HepG2 Attagene TRANS GAL4-LXRb reporter, mRNA
Chain of Oxysterols receptor LXR-beta (Homo sapiens) (P55055 whole entry, looked up, the tested form may be a part): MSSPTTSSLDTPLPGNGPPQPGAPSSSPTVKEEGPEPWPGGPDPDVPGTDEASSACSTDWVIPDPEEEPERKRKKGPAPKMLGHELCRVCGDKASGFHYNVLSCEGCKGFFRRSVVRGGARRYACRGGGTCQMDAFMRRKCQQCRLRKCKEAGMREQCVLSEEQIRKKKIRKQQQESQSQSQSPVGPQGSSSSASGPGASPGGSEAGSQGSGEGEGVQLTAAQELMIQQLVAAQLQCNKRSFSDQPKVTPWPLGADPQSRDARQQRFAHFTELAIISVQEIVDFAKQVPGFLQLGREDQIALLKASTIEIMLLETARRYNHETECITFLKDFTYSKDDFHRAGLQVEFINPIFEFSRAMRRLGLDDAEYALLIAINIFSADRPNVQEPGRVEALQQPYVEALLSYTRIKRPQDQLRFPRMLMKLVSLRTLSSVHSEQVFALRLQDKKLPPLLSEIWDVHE
How it was run: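 After 24 h of chemical treatment, transfected HepG2 cells yield total RNA; reporter cDNA is PCR-amplified, FAM-labelled, HpaI-cut and run on capillary electrophoresis. Signal reflects chimeric LXRb-Gal4 activity on GAL4-UAS reporters.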

[7] = target: Oxysterols receptor LXR-alpha (Homo sapiens) (UniProt Q13133); test: ATG_LXRa_TRANS: Attagene TRANS-FACTORIAL HepG2 Assay for human Liver X Receptor alpha (LXRa) (AID 2282980); conditions: HepG2 Attagene TRANS reporter, LXRa transactivation
Chain of Oxysterols receptor LXR-alpha (Homo sapiens) (Q13133 whole entry, looked up): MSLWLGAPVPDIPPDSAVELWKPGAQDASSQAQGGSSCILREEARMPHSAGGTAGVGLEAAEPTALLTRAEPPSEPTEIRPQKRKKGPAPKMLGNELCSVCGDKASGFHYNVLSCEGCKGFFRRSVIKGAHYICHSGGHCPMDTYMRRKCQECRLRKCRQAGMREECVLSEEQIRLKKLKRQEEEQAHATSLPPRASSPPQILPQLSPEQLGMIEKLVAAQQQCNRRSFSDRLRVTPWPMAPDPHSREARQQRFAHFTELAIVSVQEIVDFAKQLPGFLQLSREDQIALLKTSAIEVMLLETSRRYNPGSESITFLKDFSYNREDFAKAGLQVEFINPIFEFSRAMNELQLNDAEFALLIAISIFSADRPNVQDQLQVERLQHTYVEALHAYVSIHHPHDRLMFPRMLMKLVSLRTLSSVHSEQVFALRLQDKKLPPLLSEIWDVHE
How it was run: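 Transient HepG2 transfectants, 24 h dosing, RT-PCR/CE mRNA reporter quantitation; gain-of-signal vs DMSO.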

[8] = target: Estrogen-related receptor gamma (Homo sapiens) (UniProt P62508); test: ATG_ERRg_TRANS: Attagene TRANS-FACTORIAL HepG2 Assay for human Estrogen-Related Receptor gamma (ERRg) (AID 2282977); conditions: HepG2 Attagene TRANS reporter, ERRg transactivation;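 also: hits increase reporter signal over DMSO so potencies reflect activators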
Chain of Estrogen-related receptor gamma (Homo sapiens) (P62508 whole entry, looked up, the tested form may be a part): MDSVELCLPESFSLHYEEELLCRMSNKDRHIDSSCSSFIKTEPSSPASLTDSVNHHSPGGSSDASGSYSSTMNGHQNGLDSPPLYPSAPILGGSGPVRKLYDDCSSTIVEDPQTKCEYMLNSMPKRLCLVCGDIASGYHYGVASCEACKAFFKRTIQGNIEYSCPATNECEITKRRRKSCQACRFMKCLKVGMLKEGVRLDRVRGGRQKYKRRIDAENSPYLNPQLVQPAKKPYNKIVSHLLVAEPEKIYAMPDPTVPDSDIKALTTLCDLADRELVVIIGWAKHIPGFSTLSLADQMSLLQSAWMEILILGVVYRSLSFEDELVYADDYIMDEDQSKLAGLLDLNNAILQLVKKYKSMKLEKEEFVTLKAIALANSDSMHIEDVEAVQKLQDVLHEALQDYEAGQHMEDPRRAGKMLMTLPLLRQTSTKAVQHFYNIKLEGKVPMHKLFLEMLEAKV
How it was run: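 Readout: fluorescent reporter-mRNA fragments resolved by capillary electrophoresis after RT-PCR and HpaI cut. Cells: transiently transfected HepG2 carrying GAL4-UAS reporters driven by exogenous NR-Gal4 chimeras, dosed 24 h. Activity fitted upward relative to DMSO baseline.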

Measured: AC50

CN(N=O)C(N)=O
not listed: [7] | [8]
inactive: all other assays above

c1csc(-c2ccc(-c3cccs3)s2)c1
inactive: [2] | [7] | [6]
active: [1] 2.54 µM

CCCSP(=S)(OCC)Oc1ccc(SC)cc1 (configuration not stated)
inactive: [1] | [2] | [8] | [5]

Cc1cc(C(F)(C(F)(F)F)C(F)(F)F)ccc1NC(=O)c1cccc(I)c1C(=O)NC(C)(C)CS(C)(=O)=O
inactive: [1] | [2] | [8] | [4]

CC1(C)[C@H](C(=O)O[C@H](C#N)c2cccc(Oc3ccccc3)c2)[C@@H]1/C=C(\Cl)C(F)(F)F
inactive: [1] | [3] | [4] | [5]

C=CCc1ccccc1O
not listed: [2] | [7]
inactive: all other assays above

Cc1cccc(OP(=O)(Oc2cccc(C)c2)Oc2cccc(C)c2)c1
inactive: [1] | [2] | [5]

O=NN1CCOCC1
inactive: [1] | [3]

C[C@@H]1O[C@@H](O[C@H]2C[C@@H](O)[C@]3(CO)[C@H]4[C@H](O)C[C@]5(C)[C@@H](C6=CC(=O)OC6)CC[C@]5(O)[C@@H]4CC[C@]3(O)C2)[C@H](O)[C@H](O)[C@H]1O
inactive: [2] | [6]
active: [1] 0.628 µM

Cc1cc(Cl)ccc1O
inactive: [1] | [2] | [4] | [5] | [6]

CCN(N=O)C(N)=O
inactive: [1] | [3] | [4] | [5] | [7]

CN(C)CCN(C)C
not listed: [3] | [8]
inactive: all other assays above

CN(C)C(=S)S
active: [7] 24.8 µM
inactive: [1] | [2] | [3] | [6]

CCCCN(CCCCO)N=O
inactive: [1] | [3] | [4]

CC(C)CP(=S)(S)CC(C)C
inactive: [1] | [3] | [4]

ClCc1ccccc1Cl
active: [1] 100 µM
inactive: [2] | [8]

Cc1cc(-c2cc(C)c(N)c(C)c2)cc(C)c1N
inactive: [1] | [2] | [4] | [7]

[F][Sn]([c]1ccccc1)([c]1ccccc1)[c]1ccccc1
inactive: [2] | [5] | [6]
active: [1] 0.326 µM

C=CCOC(N)=O
inactive: [1] | [3] | [4] | [5] | [6]

Clc1cnc(Oc2ccc(Oc3ncc(Cl)cc3Cl)cc2)c(Cl)c1
inactive: [1] | [2] | [6]

C[As+](C)(C)CC(=O)[O-]
inactive: [1] | [3] | [4]

CC[N+](CC)(CC)CC
inactive: [1] | [3] | [4] | [7]

CCCCCCCCCCBr
inactive: [1] | [2] | [8] | [4] | [7]

Fc1cccc(Cl)c1CCl
inactive: [1] | [2] | [4] | [7] | [6]

CNC(=O)CSP(=O)(OC)OC
inactive: [1] | [2] | [4] | [5] | [6]

O=[N+]([O-])c1ccc(Cl)c([N+](=O)[O-])c1
inactive: [1] | [2] | [4] | [7]

c1ccc(-c2cccc(-c3ccccc3)c2)cc1
inactive: [1] | [2] | [5] | [7] | [6]

c1ccc2sc(SNC3CCCCC3)nc2c1
inactive: [1] | [2] | [4] | [7]

Oc1cc(Cl)c(Cl)cc1Cl
inactive: [2] | [3] | [6]
active: [1] 59 µM

O=S(=O)(c1ccc(Cl)cc1)c1cc(Cl)c(Cl)cc1Cl
inactive: [1] | [3] | [4] | [5]

Cc1cc(C)cc(C)c1
inactive: [1] | [2] | [3] | [6]

COc1nn(C(=O)NS(=O)(=O)c2ccccc2OC(F)(F)F)c(=O)n1C
inactive: [1] | [3] | [4] | [5] | [7]

Oc1cccc(-c2ccccc2)c1
inactive: [1] | [3] | [8] | [4]

O=C(O)c1cc(I)cc(I)c1I
inactive: [1] | [3] | [4] | [7]

CCCCC(CC)COC(=O)Cl (configuration not stated)
inactive: [1] | [3] | [8]

C=CCCl
inactive: [1] | [2] | [4] | [7] | [6]

Cc1cc(Cl)ccc1N
inactive: [1] | [3] | [4] | [7]

CCCCCCCCCCCCCl
inactive: [1] | [2] | [4] | [7] | [6]

O=S1OC[C@@H]2[C@H](CO1)[C@]1(Cl)C(Cl)=C(Cl)[C@@]2(Cl)C1(Cl)Cl (some centres not stated)
inactive: [4] | [5]
active: [1] 100 µM

CC(C)O.CC(C)O.OCCN(CCO)CCO.OCCN(CCO)CCO.[Ti]
inactive: [1] | [3] | [7] | [6]

ClCCCCl
inactive: [1] | [4]

CCCCCCCCCCCCBr
inactive: [1] | [3] | [4] | [6]

CC(C)[C@@H](Nc1ccc(C(F)(F)F)cc1Cl)C(=O)OC(C#N)c1cccc(Oc2ccccc2)c1 (some centres not stated)
inactive: [1] | [5]
